Data as given in PubChem BioAssay (NCATS).
Values joined by “and” are separate entries in the source; they are usually repeats but may differ in a detail not shown here. Equal entries are not always repeated. Inconclusive results are not listed. Where a call stands in place of a potency, no number is given. Active and inactive are the calls of the source. Unless noted, the call rests on the fitted dose curve.

Tested on: not listed separately
Test: qHTS for Inhibitors of the Functional Ribonucleoprotein Complex (vRNP) of Lymphocytic Choriomeningitis Arenaviruses (LCMV): Viability assay - alamar blue signal for LCMV Primary Screen (AID 1347085; calls by dose curve; tested in HEK293 reporter line; further: nearly all actives have a fitted effect of over 80% in size)
Conditions: alamar blue viability counter-screen, LCMV vRNP screen cells; series mostly up to 57.5 µM
Potency means the concentration at half of the fitted maximal effect.

Q: Which Potency does the source give for `CCn1cc(C(=O)O)c(=O)c2ccc(C)nc21` here?
A: Its Potency is “inactive”.

Q: For `CCN(CC)C(=S)SSC(=S)N(CC)CC`, which Potency is on record?
A: The Potency was 863 nM (active).

Q: For `CC(=O)CCCCn1c(=O)c2c(ncn2C)n(C)c1=O`, which Potency is on record?
A: Its Potency is “inactive”.

Q: With `CC1=C(C(=O)O)N2C(=O)[C@@H](NC(=O)[C@H](N)c3ccccc3)[C@H]2SC1` as the molecule, how does the Potency read?
A: Its Potency is “inactive”.

Q: Which Potency does the source give for `CC[C@@]1(O)C(=O)OCc2c1cc1n(c2=O)Cc2cc3c(CN(C)C)c(O)ccc3nc2-1` here?
A: The Potency was 1720 nM (active).

Q: With `COc1cc2c(c(OC)c1OC)-c1ccc(OC)c(=O)cc1[C@@H](NC(C)=O)CC2` as the molecule, how does the Potency read?
A: Its Potency is “inactive”.

Q: For `CN(C)CCC=C1c2ccccc2C=Cc2ccccc21`, which Potency is on record?
A: Its Potency is “inactive”.

Q: With `O=c1c(O)c(-c2ccc(O)c(O)c2)oc2cc(O)cc(O)c12` as the molecule, how does the Potency read?
A: Its Potency is “inactive”.

Q: With `CC1(C)S[C@@H]2[C@H](NC(=O)C(C(=O)O)c3ccccc3)C(=O)N2[C@H]1C(=O)O` (some centres undefined) as the molecule, how does the Potency read?
A: The Potency was “inactive”.

Q: For `CCCCNc1ccc(C(=O)OCCOCCOCCOCCOCCOCCOCCOCCOCCOC)cc1`, which Potency is on record?
A: The Potency was “inactive”.

Q: For `COc1cc2ncnc(Nc3ccc(F)c(Cl)c3)c2cc1OCCCN1CCOCC1`, which Potency is on record?
A: Its Potency is 1110 nM (active).

Q: With `CCCCc1oc2ccc(NS(C)(=O)=O)cc2c1C(=O)c1ccc(OCCCN(CCCC)CCCC)cc1` as the molecule, how does the Potency read?
A: Its Potency is “inactive”.

Q: With `CC[C@]1(O)C[C@H]2CN(CCc3c([nH]c4ccccc34)[C@@](C(=O)OC)(c3cc4c(cc3OC)N(C=O)[C@H]3[C@@](O)(C(=O)OC)[C@H](OC(C)=O)[C@]5(CC)C=CCN6CC[C@]43[C@@H]65)C2)C1` as the molecule, how does the Potency read?
A: The Potency was 6.1 nM (active).

Q: With `Cc1cccc(Nc2ccncc2S(=O)(=O)NC(=O)NC(C)C)c1` as the molecule, how does the Potency read?
A: The Potency was “inactive”.

Q: With `CCCCOCCOCCOCc1cc2c(cc1CCC)OCO2` as the molecule, how does the Potency read?
A: The Potency was “inactive”.

Q: For `CCN(CC)CCCC(C)Nc1ccnc2cc(Cl)ccc12` (centres undefined), which Potency is on record?
A: Its Potency is “inactive”.

Q: For `CC(=O)O[C@@]12CO[C@@H]1C[C@H](O)[C@@]1(C)C(=O)[C@H](O)C3=C(C)[C@@H](OC(=O)[C@H](O)[C@@H](NC(=O)OC(C)(C)C)c4ccccc4)C[C@@](O)([C@@H](OC(=O)c4ccccc4)[C@H]21)C3(C)C`, which Potency is on record?
A: Its Potency is “inactive”.

Q: With `Cc1cn([C@H]2C[C@H](N=[N+]=[N-])[C@@H](CO)O2)c(=O)[nH]c1=O` as the molecule, how does the Potency read?
A: The Potency was “inactive”.

Q: With `CC(C)C[C@H](NC(=O)[C@H](CCc1ccccc1)NC(=O)CN1CCOCC1)C(=O)N[C@@H](Cc1ccccc1)C(=O)N[C@@H](CC(C)C)C(=O)[C@@]1(C)CO1` as the molecule, how does the Potency read?
A: Its Potency is 544 nM (active).

Q: For `O=C1OCCN1/N=C/c1ccc([N+](=O)[O-])o1`, which Potency is on record?
A: The Potency was “inactive”.

Q: For `CC(C)C(=O)Nc1ccc([N+](=O)[O-])c(C(F)(F)F)c1`, which Potency is on record?
A: Its Potency is “inactive”.

Q: For `NC[C@H](O)c1ccc(O)c(O)c1`, which Potency is on record?
A: The Potency was “inactive”.

Q: For `CC(C)NCC(O)COc1ccc(CCOCC2CC2)cc1` (centres undefined), which Potency is on record?
A: The Potency was “inactive”.

Q: With `COCCCOc1cc(C[C@@H](C[C@H](N)[C@@H](O)C[C@H](C(=O)NCC(C)(C)C(N)=O)C(C)C)C(C)C)ccc1OC` as the molecule, how does the Potency read?
A: Its Potency is “inactive”.

Q: Which Potency does the source give for `NC(=O)N/N=C/c1ccc([N+](=O)[O-])o1` here?
A: The Potency was “inactive”.

Q: For `COc1cc2nc(N3CCN(C(=O)c4ccco4)CC3)nc(N)c2cc1OC`, which Potency is on record?
A: The Potency was “inactive”.

Q: With `COc1ccc(-c2cc(=S)ss2)cc1` as the molecule, how does the Potency read?
A: The Potency was “inactive”.

Q: With `CN1CCN(CCCN2c3ccccc3Sc3ccc(Cl)cc32)CC1` as the molecule, how does the Potency read?
A: The Potency was “inactive”.

Q: For `COC(=O)Nc1nc2ccc(C(=O)c3cccs3)cc2[nH]1`, which Potency is on record?
A: Its Potency is 27.3 nM (active).

Target: Nucleoprotein (Lymphocytic choriomeningitis virus (strain Armstrong)) (UniProt P09992)
Sequence (P09992 whole entry, looked up): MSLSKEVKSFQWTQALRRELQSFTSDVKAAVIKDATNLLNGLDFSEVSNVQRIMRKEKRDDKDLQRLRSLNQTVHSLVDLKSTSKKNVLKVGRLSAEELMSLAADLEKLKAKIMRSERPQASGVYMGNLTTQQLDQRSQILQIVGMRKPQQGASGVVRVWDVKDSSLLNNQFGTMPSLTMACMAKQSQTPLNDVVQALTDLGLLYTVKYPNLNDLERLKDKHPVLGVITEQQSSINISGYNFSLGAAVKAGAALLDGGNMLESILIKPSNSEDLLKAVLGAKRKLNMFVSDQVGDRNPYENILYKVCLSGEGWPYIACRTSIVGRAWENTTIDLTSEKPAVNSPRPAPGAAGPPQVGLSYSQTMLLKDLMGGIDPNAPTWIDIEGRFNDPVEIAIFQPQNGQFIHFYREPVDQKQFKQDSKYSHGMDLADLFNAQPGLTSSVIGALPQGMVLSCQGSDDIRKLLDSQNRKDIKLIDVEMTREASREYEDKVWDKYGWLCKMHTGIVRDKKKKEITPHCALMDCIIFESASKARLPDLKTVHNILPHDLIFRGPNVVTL
Test: qHTS for Inhibitors of the Functional Ribonucleoprotein Complex (vRNP) of Lymphocytic Choriomeningitis Arenaviruses (LCMV): LCMV Primary Screen - GLuc reporter signal (AID 1347086); further: nearly all actives have a fitted effect of over 70% in size
Conditions: LCMV minigenome vRNP cell assay, Gaussia luciferase reporter; series mostly up to 57.5 µM

Q: With `CCn1cc(C(=O)O)c(=O)c2ccc(C)nc21` as the molecule, how does the Potency read?
A: Its Potency is “inactive”.

Q: For `CCN(CC)C(=S)SSC(=S)N(CC)CC`, which Potency is on record?
A: The Potency was 193 nM (active).

Q: With `CC(=O)CCCCn1c(=O)c2c(ncn2C)n(C)c1=O` as the molecule, how does the Potency read?
A: Its Potency is “inactive”.

Q: With `CC1=C(C(=O)O)N2C(=O)[C@@H](NC(=O)[C@H](N)c3ccccc3)[C@H]2SC1` as the molecule, how does the Potency read?
A: Its Potency is “inactive”.

Q: Which Potency does the source give for `CC[C@@]1(O)C(=O)OCc2c1cc1n(c2=O)Cc2cc3c(CN(C)C)c(O)ccc3nc2-1` here?
A: The Potency was 2.82 µM (active) and 3.06 µM (active).

Q: Which Potency does the source give for `CN(C)CCC=C1c2ccccc2C=Cc2ccccc21` here?
A: The Potency was “inactive”.

Q: Which Potency does the source give for `O=c1c(O)c(-c2ccc(O)c(O)c2)oc2cc(O)cc(O)c12` here?
A: The Potency was “inactive”.

Q: Which Potency does the source give for `CC1(C)S[C@@H]2[C@H](NC(=O)C(C(=O)O)c3ccccc3)C(=O)N2[C@H]1C(=O)O` (some centres undefined) here?
A: Its Potency is “inactive”.

Q: Which Potency does the source give for `CCCCNc1ccc(C(=O)OCCOCCOCCOCCOCCOCCOCCOCCOCCOC)cc1` here?
A: Its Potency is “inactive”.

Q: With `CC[C@]1(O)C[C@H]2CN(CCc3c([nH]c4ccccc34)[C@@](C(=O)OC)(c3cc4c(cc3OC)N(C=O)[C@H]3[C@@](O)(C(=O)OC)[C@H](OC(C)=O)[C@]5(CC)C=CCN6CC[C@]43[C@@H]65)C2)C1` as the molecule, how does the Potency read?
A: The Potency was 15.3 nM (active).

Q: With `Cc1cccc(Nc2ccncc2S(=O)(=O)NC(=O)NC(C)C)c1` as the molecule, how does the Potency read?
A: Its Potency is “inactive”.

Q: With `CCCCOCCOCCOCc1cc2c(cc1CCC)OCO2` as the molecule, how does the Potency read?
A: Its Potency is “inactive”.

Q: With `Cc1cn([C@H]2C[C@H](N=[N+]=[N-])[C@@H](CO)O2)c(=O)[nH]c1=O` as the molecule, how does the Potency read?
A: The Potency was “inactive”.

Q: Which Potency does the source give for `CC(C)C[C@H](NC(=O)[C@H](CCc1ccccc1)NC(=O)CN1CCOCC1)C(=O)N[C@@H](Cc1ccccc1)C(=O)N[C@@H](CC(C)C)C(=O)[C@@]1(C)CO1` here?
A: Its Potency is 385 nM (active).

Q: With `NC[C@H](O)c1ccc(O)c(O)c1` as the molecule, how does the Potency read?
A: Its Potency is “inactive”.

Q: For `CC(C)NCC(O)COc1ccc(CCOCC2CC2)cc1` (centres undefined), which Potency is on record?
A: Its Potency is “inactive”.

Q: For `COCCCOc1cc(C[C@@H](C[C@H](N)[C@@H](O)C[C@H](C(=O)NCC(C)(C)C(N)=O)C(C)C)C(C)C)ccc1OC`, which Potency is on record?
A: The Potency was “inactive”.

Q: Which Potency does the source give for `COc1cc2nc(N3CCN(C(=O)c4ccco4)CC3)nc(N)c2cc1OC` here?
A: The Potency was “inactive”.

Q: Which Potency does the source give for `COc1ccc(-c2cc(=S)ss2)cc1` here?
A: Its Potency is “inactive”.

Q: For `CN1CCN(CCCN2c3ccccc3Sc3ccc(Cl)cc32)CC1`, which Potency is on record?
A: Its Potency is “inactive”.
